# Source: PubChem BioAssay AID488969 (Vanderbilt High Throughput Screening Facility, 2010)
# Whole data set: some 110,000 compounds, median “z-score” near -0.1, cut for the highest 2% near 2. The list comes from a sample in which the highest values are over-represented; it also holds similar structures and randomly drawn compounds. The source made the active and inactive calls.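 Rule for the calls: active = z-score in the third read window above 3 or below -3; inactive = the rest.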
# Target: Metabotropic glutamate receptor 8 (Rattus norvegicus) (UniProt P70579)
# Sequence (P70579 whole entry, looked up): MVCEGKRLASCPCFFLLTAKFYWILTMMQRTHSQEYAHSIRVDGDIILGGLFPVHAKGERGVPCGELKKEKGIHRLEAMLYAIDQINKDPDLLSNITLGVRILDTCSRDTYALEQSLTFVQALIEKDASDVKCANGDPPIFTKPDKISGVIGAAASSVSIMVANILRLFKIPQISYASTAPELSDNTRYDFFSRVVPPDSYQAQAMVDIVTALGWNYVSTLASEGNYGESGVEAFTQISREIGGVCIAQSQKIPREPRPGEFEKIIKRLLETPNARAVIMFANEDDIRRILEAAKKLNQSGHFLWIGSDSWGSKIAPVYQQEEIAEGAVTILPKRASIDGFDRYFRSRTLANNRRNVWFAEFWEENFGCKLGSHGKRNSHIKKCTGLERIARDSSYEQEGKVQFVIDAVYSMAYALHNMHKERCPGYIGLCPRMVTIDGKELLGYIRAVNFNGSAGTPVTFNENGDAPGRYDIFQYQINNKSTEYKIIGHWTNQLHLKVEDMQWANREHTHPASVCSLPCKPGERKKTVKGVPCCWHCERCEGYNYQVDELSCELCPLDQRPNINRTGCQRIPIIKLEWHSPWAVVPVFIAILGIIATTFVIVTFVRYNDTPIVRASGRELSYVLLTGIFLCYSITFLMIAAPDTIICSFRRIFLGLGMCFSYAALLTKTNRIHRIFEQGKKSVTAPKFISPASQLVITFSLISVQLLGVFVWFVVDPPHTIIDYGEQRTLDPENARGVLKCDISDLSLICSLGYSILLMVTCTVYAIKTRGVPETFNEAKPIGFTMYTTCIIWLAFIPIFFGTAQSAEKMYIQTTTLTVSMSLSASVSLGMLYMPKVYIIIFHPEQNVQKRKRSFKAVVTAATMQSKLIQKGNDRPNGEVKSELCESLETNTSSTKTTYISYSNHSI
# Assay: rat mGluR8 modulators via GIRK flux, primary screen, cell-based, thallium flux, HTS (AID 488969)
# Conditions: HEK293 rat mGluR8, GIRK (G protein-gated inwardly rectifying potassium channel) thallium flux, FluoZin2; at 10 µM; stronger effect = higher value; submaximal glutamate (EC20) added with thallium
row,SMILES,z-score
1,O=C(NC(=S)Nc1nc2c(s1)CCCC2)c1ccc(C(=O)c2ccccc2)cc1,2.41
2,COC(=O)c1ccc(OC(=O)c2ccco2)cc1,0.696
3,Cc1ccc(Cn2c(SCC(=O)N3CC(=O)Nc4ccccc43)nc3ccccc3c2=O)cc1,1.31
4,COc1ccc(S(=O)(=O)N(Cc2nc3ccccc3c(=O)[nH]2)C2CCCC2)cc1,2.49
5,Fc1cccc2sc(Nc3nnc(-c4ccccc4)o3)nc12,17.1 (active)
6,CC(=O)Nc1ccc(NC(=O)CSc2ccc(C)cc2)cc1,0.00682
7,Cc1ccccc1OCC(=O)NC1=NCCS1,0.0476
8,CC(C)(C)OC(=O)COc1cc(OCC(=O)OC(C)(C)C)c2c(=O)cc(-c3ccccc3)oc2c1,-0.331
9,Cc1cc(/C=C(/C#N)c2nc3ccccc3[nH]2)c(C)n1-c1cccc([N+](=O)[O-])c1,-0.533
10,Cc1nc(CN2CCOCC2)cc(=O)[nH]1,0.197
11,O=C(Cc1cccs1)Nc1nnc(CCc2ccccc2)s1,0.238
12,CCOCCCNC(=O)/C(C#N)=C/c1ccc(-c2ccc(S(=O)(=O)N3CCOCC3)cc2)o1,2.32
13,COc1ccc(C(=O)NC(=S)N(Cc2ccccc2)Cc2ccccc2)cc1,16.8 (active)
14,COc1ccccc1C(=O)NC(=S)NNC(=O)c1sc2ccccc2c1Cl,3.35 (active)
15,COc1ccc(C(=O)N2CCCc3ccccc32)cc1,-0.672
16,Cc1[nH]c(=O)[nH]c(=O)c1NC(=O)c1sc2nc3c(C)cccc3cc2c1N,-0.256
17,Cc1cc(C)nc(N=Nc2c(O)n(Cc3ccc(Cl)cc3)c3ccccc23)n1,0.0163
18,O=C(NCCO)NC(=S)c1ccccc1,-0.169
19,CC1(C)Cc2c(ccc3ccccc23)-c2nnc(-c3cccnc3)n21,3.16 (active)
20,Cc1cc(-c2n[nH]c(=S)n2/N=C/c2sccc2C)n[nH]1,-0.362
21,CC(C)(C)Nc1nc2nonc2nc1NC(C)(C)C,-0.28
22,CCN(CC)S(=O)(=O)c1cc(NC(=O)COC(=O)c2sc3ccccc3c2Cl)ccc1C,-0.0136
23,CC(=O)/C=C\c1cn(-c2ncc(C(F)(F)F)cc2Cl)c2ccccc12,-0.119
24,OC1CCN(c2c3c(nc4cc(-c5ccc(Cl)cc5)nn24)CCC3)CC1,-0.738
25,N#CC1=C(S)N=C(N)C(c2nc(-c3ccccc3)cs2)C12CCCC2 (stereo not given),0.271
26,CC1=C(Sc2ccccn2)C(=O)NC(C)(C)C1,0.338
27,CCc1nc2ccccc2[nH]1,0.00543
28,CCOC(=O)c1c(C)n(C)c2ccc(O)c(CN(CC)CC)c12,-2.05

row,SMILES,z-score
1,CCCCN(CCCC)C(=S)NC(=O)c1ccccc1Cl,-0.755
2,CCOC(=O)/C(=C/c1ccc(Cl)cc1)NC(=O)c1ccco1,-0.468
3,Cc1ccccc1NC(=O)c1csc2c1CCCC2,-0.435
4,CCC(C)n1ncn(-c2ccc(N3CCN(c4ccc(OC)cc4)CC3)cc2)c1=O (stereo not given),-0.724
5,COc1cccc(CNn2cnnc2)c1OCc1ccc(F)cc1,-0.661
6,Cc1ccc(-c2nc3ccc(NS(=O)(=O)c4ccccc4)cc3[nH]2)o1,1.31
7,CCOC(=O)c1c(NC(=O)CNCCOC)sc2c1CCCC2,-1.06
8,COc1cccc(-n2c(SCC(=O)N3CCCC3)nc3c([nH]c4ccccc43)c2=O)c1,-0.189
9,COc1cc2nc(CN3C(=O)c4ccccc4C3=O)oc(=O)c2cc1OC,-0.733
10,Cc1cccc(NC(=S)NC(=O)c2ccco2)n1,3.93 (active)
11,CCCCN(CCCC)S(=O)(=O)c1ccc2[nH]c(=O)[nH]c2c1,-0.144
12,CCCC(=O)NC(=S)Nc1ccccc1C(F)(F)F,0.25
13,CCCCCCn1ccc(=N)cc1,0.937
14,CCOC(=O)C1C(=O)C=C(c2cccc(NS(C)(=O)=O)c2)CC1c1ccco1 (stereo not given),-0.737
15,Cc1ccc(S(=O)(=O)NC(C)C(c2cccs2)N2CCN(c3ccccc3)CC2)cc1 (stereo not given),-0.115
16,CCCCOC(=O)CSc1n[nH]c(=O)[nH]c1=O,-0.957
17,CCC1CCCCN1CCCn1c(=S)[nH]c2ccccc2c1=O (stereo not given),7.04 (active)
18,COc1ccc(OC)c(NC(=S)N2CCN(C/C=C/c3ccccc3)CC2)c1,-0.183
19,CC(C)(C)NC(=O)C(=O)NNC(=O)COc1ccccc1,0.182
20,Cc1cc(C)nc(/N=C(\N)Nc2cccc([N+](=O)[O-])c2)n1,-1.04
21,COCCN(C(=O)Cc1cccs1)C(C(=O)NCc1ccc(OC)cc1)c1ccccc1 (stereo not given),3.95 (active)
22,O=C(c1cn(-c2ccccc2)nc1-c1cccs1)N(CCO)Cc1ccccc1,-0.178
23,CCCCN1C(=S)SC(C)(C)C1/[N+]([O-])=C/c1cccnc1 (stereo not given),-0.00445
24,CCOC(=O)N1CCN(C(=O)c2nc3ccccc3s2)CC1,2.8
25,CCCCCNC1=CC(=O)CC(c2ccccc2)C1 (stereo not given),-0.123
26,CCOC(=O)CN(C(=O)c1ccccc1)c1ccccc1C,-0.114
27,C=CCc1ccccc1OCC(O)CN1CCN(c2ccccc2F)CC1 (stereo not given),0.0351
